Screening data from PubChem.
This is a sample that favours compounds with a hit; in the whole collection about 1.2% have one here.
Platelet DG rel: inhibitors of platelet dense granule secretion, primary screen, cell-based, MLPCN, human platelets. AID 1663, 2009. 300,000 tested, 0.22% active. inhibition, %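 (compounds screened at 7.5 µM in platelet-rich plasma)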. human platelet-rich plasma, SFLLRN dense granule ATP release, luminescence;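 active = mean replicate score, as percent of positive control, at or above 50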
NTR1 ag: agonists of human NTR1, primary screen, imaging, U2OS cells, beta-arrestin-GFP, high content | 330,000 tested, 0.17% active | NTR1-U2OS beta-arrestin-GFP spot imaging, agonist mode | AID 493036, 2011 | activation, % at 20 µM | Neurotensin receptor type 1 (Homo sapiens), P30989;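 active = activation at or above 40% of the spot to cytoplasm intensity ratio, with at least 20 cells analyzed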;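 also: 0% = DMSO without peptide and 100% = 100 nM NTR1 peptide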
Target sequence (P30989 whole entry, looked up): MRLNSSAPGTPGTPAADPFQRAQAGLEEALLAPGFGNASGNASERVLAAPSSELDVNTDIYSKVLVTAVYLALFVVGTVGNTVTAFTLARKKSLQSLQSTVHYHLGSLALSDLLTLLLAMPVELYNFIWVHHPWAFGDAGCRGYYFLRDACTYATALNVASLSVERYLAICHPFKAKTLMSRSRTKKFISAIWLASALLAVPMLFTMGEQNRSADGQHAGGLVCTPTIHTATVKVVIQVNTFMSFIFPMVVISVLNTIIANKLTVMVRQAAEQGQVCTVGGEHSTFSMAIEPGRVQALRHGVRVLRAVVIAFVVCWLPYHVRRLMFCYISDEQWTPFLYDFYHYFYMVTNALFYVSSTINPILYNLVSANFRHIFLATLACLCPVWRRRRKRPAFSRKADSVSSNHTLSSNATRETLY
GRK2 aptamer HTS: compounds blocking aptamer binding on GRK2 – biochemical, human GRK2, bead flow cytometry, HTS, primary screen; FAM-aptamer displacement from GRK2; inhibition of aptamer binding, % at 10 µM; Beta-adrenergic receptor kinase 1 (Homo sapiens), P25098; AID 488847, 2010; 330,000 tested, 0.59% active;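 active = inhibition of aptamer binding above 40%, roughly 3 SD of noise, on plates passing a quality check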;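 also: median bead fluorescence of bound FAM aptamer so fluorescent compounds give negative values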
beta cell repl: inducers of MIN6 beta-cell proliferation, primary screen, ATP luminescence, uHTS; AID 2380, 2010; MIN6 cells proliferation, ATPlite luminescence, 48 h; cells starved in 0.2% serum; 100% = growth in 10% serum; proliferation, % at 10 µM; 330,000 tested, 0.29% active;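 active = compounds whose signal lies at least 3.5 SD above the mean of all wells on their plate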;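 also: 0% = DMSO-treated cells in low-serum medium and 100% = 10% serum control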
GRK2 CP1: GRK2 aptamer-displacing inhibitors, retest, confirmation, biochemical, cherry pick 1, bead flow cytometry. 2,000 tested, 4% active. bead-bound GRK2, FAM-aptamer displacement. aptamer displacement, % at 10 µM. AID 504451, 2011. shares compounds with GRK2 aptamer HTS;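 active = aptamer displacement above 40%, near three times the noise of non-fluorescent compounds, on plates passing quality checks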;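 also: negative values mostly reflect intrinsic compound fluorescence rather than true enhancement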
FAM quench CP1: aptamer fluorescence quenching in GRK2 counter-screen | shares compounds with GRK2 aptamer HTS | Carboxyfluorescein RNA aptamer on beads, flow cytometry quenching; active compounds read low | fluorescence response (% of DMSO), % at 10 µM | AID 504580 | 2,000 tested, under 10 active;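 active = compounds that quench the bead-bound fluorescent RNA probe, cutting fluorescence to under half of the solvent control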;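 also: counterscreen run without GRK2 so only probe quenching by compound is measured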
GRK2 CP2: GRK2 aptamer-displacing inhibitors, hit retest, confirmation, biochemical, cherry pick 2, bead flow cytometry; inhibition of aptamer binding, % at 10 µM; shares compounds with GRK2 aptamer HTS; bead-bound GRK2, FAM-aptamer displacement; 360 tested, under 10 active; AID 504782, 2011;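 active = inhibition of aptamer binding above 40%, about triple the noise seen with nonglowing compounds, on plates passing quality control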;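 also: negative values mostly come from compounds that fluoresce themselves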
FAM quench SP: counter-screen for GRK2 binding hits: quenchers of fluorescent RNA aptamer. AID 588494. carboxyfluorescein RNA aptamer beads, flow cytometry quenching; active compounds read low. 360 tested, under 10 active. shares compounds with GRK2 aptamer HTS. fluorescence response vs DMSO, % at 10 µM;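 active = response vs DMSO under 50%, meaning signal dropped by over half, treated as fluorescence quencher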;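 also: labelled aptamer on streptavidin beads without GRK2 as a quench counter-screen; 100% = bead fluorescence of DMSO wells and lower means quenching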
* hit, by the source's call; . = no result given.

SMILES	Platelet DG rel	NTR1 ag	GRK2 aptamer HTS	beta cell repl	GRK2 CP1	FAM quench CP1	others
Cc1ccc(N2C(=O)N(CC(=O)Nc3ccc([N+](=O)[O-])cc3)C(=O)C2C)cc1 (configuration not stated)	-1	1	100*	-4	.	.	GRK2 CP2=11;FAM quench SP=99
CCOC(=O)CNC(=O)c1sc(NC(=O)c2ccccc2F)nc1C	1	0	59*	0	1	113
CCC(C)c1ccc(NC(=S)N2CCN(C(=O)C3CCCO3)CC2)cc1 (configuration not stated)	-6	1	74*	-3	.	.	GRK2 CP2=-6;FAM quench SP=101
CCCCN=C1NN=C(c2ccc3c(c2)OCCO3)CS1	-6	2	4	-5	.	.
Cc1noc(C)c1COc1ccc(C(=O)NNC(=O)c2ccccc2F)cc1	.	-2	1	-3	.	.
O=C(Nc1ccccc1)/C(=C/c1cccnc1)NC(=O)c1ccccc1	-18	-1	0	-1	.	.
Cn1c(=O)[nH]c(=O)c2c1nc(SCCN1CCOCC1)n2CCCc1ccccc1	6	-2	1	-4	.	.
CN1CCCC(CC2Oc3ccccc3Sc3ccccc32)C1 (configuration not stated)	4	0	44*	-2	.	.	GRK2 CP2=-9;FAM quench SP=101
CC(C)(C)c1ccc(C(=O)N2CCNCC2)cc1	-5	-1	65*	-1	3	103
O=C(c1cc(C2CC2)nn1-c1ccccc1)N1CCN(c2ccccn2)CC1	.	1	.	-1	.	.
Cc1nc(NC(=O)CCc2ccccc2)sc1C	0	1	1	-1	.	.
CC(=O)c1cccc(NC(=O)CCNS(=O)(=O)c2cccc3nonc23)c1	-2	0	0	-1	.	.
CCc1nn2c(N3CCOCC3)cc(C)nc2c1-c1ccccc1	-3	4	4	-2	9	99
CC(NS(=O)(=O)c1c(N)n(C)c(=O)n(C)c1=O)c1ccccc1 (configuration not stated)	17	-1	1	4	.	.
Cc1cc(C)n(C(C)CC(=O)Nc2ccc(-c3ccno3)cc2)n1 (configuration not stated)	-8	0	0	1	.	.
CC1CCCCC1NC(=O)COC(=O)c1ccc2ncsc2c1 (configuration not stated)	.	0	3	-4	.	.
[O-]/C(=C(\C(=S)Nc1ccc(Cl)cc1)[n+]1ccccc1)c1ccc(OC(F)F)cc1	-4	1	53*	-2	1	105
COc1ccc(CC(=O)Nc2ccc(-c3nc4cc(C)ccc4o3)c(O)c2)cc1OC	-9	1	71*	-3	-21	109
Cc1ccc(-n2nnnc2SCC(=O)NC(=O)Nc2ccc3c(c2)OCCO3)cc1	0	4	1	-4	.	.
COc1cccc(/C=N\NC(=O)Cn2nnc3ccccc32)c1O	0	-1	0	-4	.	.
Nn1c(SCc2cccc(Br)c2)nnc1-c1cccnc1	9	-2	0	1	.	.
Cc1nnc(NC(=O)c2ccc(Br)o2)s1	2	-1	85*	-2	-2	105
CC(Sc1nc2sc3c(c2c(=O)n1-c1ccccc1)CCCC3)C(=O)O (configuration not stated)	4	0	0	-2	.	.
Fc1ccc2cc(-c3ccccc3F)ncc2c1	.	1	100*	-3	.	.	GRK2 CP2=-33;FAM quench SP=103
COc1ccc(-n2c(C)cc(C(=O)CSc3nnc(-c4ccoc4C)n3C)c2C)cc1	-2	-2	91*	0	2	100
SMILES	Platelet DG rel	NTR1 ag	GRK2 aptamer HTS	beta cell repl	GRK2 CP1	FAM quench CP1	others
CC(C)c1nnc(NC(=O)C2CCCN(C(=O)Nc3ccc(F)cc3)C2)s1 (configuration not stated)	1	-1	0	-2	2	98
CCOC(=O)C1=C(COC(=O)COc2ccc(Br)cc2)NC(=O)NC1C (configuration not stated)	-1	2	2	-2	.	.
O=[N+]([O-])c1ccc(-c2cnc(SCc3ccccc3Cl)[nH]2)cc1	-26	10	0	-5	.	.
CCOc1cc(C)c(S(=O)(=O)Nc2ccc(Cl)cn2)cc1C	-1	3	46*	-1	.	.	GRK2 CP2=-1;FAM quench SP=101
O=C(CCS(=O)(=O)c1ccccc1)Nc1nncs1	1	-1	54*	-3	6	101
CC(CNC(=O)c1ccc2c(c1)OCO2)c1ccc([N+](=O)[O-])cc1 (configuration not stated)	-2	0	67*	-1	-2	100
COc1ccc(NC(=O)Cc2ccc(Cl)cc2)cc1NC(=O)c1ccco1	-1	-2	70*	2	-7	95
O=C(NN=C(c1ccccc1)c1ccccc1)C(CCl)C1CCCCC1 (configuration not stated)	.	-2	0	2	.	.
Cc1ccccc1Nc1nc(NCc2ccco2)c2ccccc2n1	13	12	0	-7	.	.
Cc1cccc(CN2C(=O)/C(=C\c3ccc(C(=O)NCCN4CCOCC4)cc3)Sc3ccccc32)c1	3	18	0	0	.	.
O=C(O)COc1ccccc1C1C2C(=O)N(c3ccccc3)C(=O)C2ON1c1ccccc1 (configuration not stated)	8	0	0	0	.	.
O=C(Oc1ccc(Cl)c2ccccc12)N1CCCCC1	14	2	99*	1	1	102
COC(=O)c1ccc(-c2sc3nc(N4CCOCC4)c4c(c3c2N)CCCC4)o1	3	11	23	0	.	.
Cc1cc(C)n(/N=C/c2c[nH]c3ccccc23)c(=O)c1C#N	-8	-1	65*	-3	1	108
COC(=O)[C@@]12CCCCN1[C@H](c1ccc(-c3ccc4c(c3)OCO4)cc1)[C@H]1C(=O)N(C)C(=O)[C@H]12	.	3	0	-6	.	.
COc1ccc(-n2nc(C(=O)NCc3cc(OC)ccc3OC)c3c4ccccc4n(C)c3c2=O)cc1	8	1	77*	2	-2	102
COc1ccc(NC(=O)c2ccccc2Oc2ccccc2)c(OC)c1	-9	8	0	-3	.	.
